Measured values from publication PMC5540273 (PLoS ONE, 2017).

system: AURKA; details: concentration: 1 μM, replicates: in singlicate; n = 1
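Also: KINOMEscan kinase panel screen.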

SMILES	%Inh [%]
Cc1c2ccc(N(C)c3ccnc(Nc4cccc(S(N)(=O)=O)c4)n3)cc2nn1Cc1ccccc1.Cl.Cl [GW787226]	29
Fc1ccc(-c2ncn(CCCN3CCOCC3)c2-c2cccnc2)cc1 [SB-211743]	15
COc1ccc(Nc2ncc(C#N)c(Nc3ccccc3C(N)=O)n2)cc1N1CCN(C)CC1.Cl [GSK1558669]	99.9
O=c1cc(N2CCOCC2)nc2n(Cc3cccc4ccccc34)ccn12 [GSK2333389]	0
CCc1nc(-c2cccc(C)c2)c(-c2ccnc(NCc3ccccc3)c2)s1	0
O=C(NCCNc1ccnc(Nc2ccc(F)cc2)n1)c1cc2ccccc2s1 [GSK1379874]	11
O=C(NCCNc1ccnc(Nc2ccc(F)cc2)n1)Nc1ccccc1F [GSK1379880]	11
CN(C(=O)c1ccc(-c2cc(-c3c[nH]nc3-c3ccccn3)ccn2)cc1)C1CCOCC1 [GW810083]	0
O=C(Nc1n[nH]c2cc(-c3cccc(F)c3)ccc12)C1CC1 [SB-735464]	18
Cc1nnc(-c2ccc(C)c(-c3ccc(C(=O)Nc4ccc(NS(C)(=O)=O)cc4)cc3)c2)o1 [GW702865]	30
COc1ccc(S(=O)(=O)NC2CCN(c3cc(C)nc(Nc4cccc(C#N)c4)n3)CC2)cc1.O=C(O)C(F)(F)F [GSK1653539]	2
O=C(NOCC1CC1)c1ccc(F)c(F)c1Nc1ccc(I)cc1Cl	0
COc1cc2c(cc1OC[C@@H](O)CO)ncc1c3ccc(C#N)cc3[nH]c21	6
